This is a sample that favours compounds with a hit; in the whole collection about 7.8% have one here.
sEH inhibitor = soluble epoxide hydrolase inhibitors, primary screen, biochemical, human sEH; inhibition, % at 2 µM; recombinant human sEH enzymatic activity assay; hit rate 0.34% among 91,000; AID 707, 2007; in the data active = inhibition above about 80%
Target sequence (P34913 whole entry, looked up): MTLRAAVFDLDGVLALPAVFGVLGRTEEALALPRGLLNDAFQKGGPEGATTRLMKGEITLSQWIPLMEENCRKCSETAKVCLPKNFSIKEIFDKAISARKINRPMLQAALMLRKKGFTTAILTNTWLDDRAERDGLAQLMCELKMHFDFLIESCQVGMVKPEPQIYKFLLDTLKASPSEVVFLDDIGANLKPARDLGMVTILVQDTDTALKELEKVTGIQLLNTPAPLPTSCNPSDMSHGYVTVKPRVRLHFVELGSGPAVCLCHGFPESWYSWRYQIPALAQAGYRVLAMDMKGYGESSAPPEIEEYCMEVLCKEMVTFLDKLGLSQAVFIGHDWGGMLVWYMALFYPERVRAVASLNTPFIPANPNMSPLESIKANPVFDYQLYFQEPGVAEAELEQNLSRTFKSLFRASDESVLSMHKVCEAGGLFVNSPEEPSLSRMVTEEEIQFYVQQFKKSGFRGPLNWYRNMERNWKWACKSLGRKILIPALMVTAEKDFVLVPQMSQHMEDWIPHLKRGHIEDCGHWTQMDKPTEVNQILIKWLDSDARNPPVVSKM
PostGolgi ctrl = growth inhibition of yeast control strain, primary screen, counter-screen for post-Golgi transport modulator project. efflux-deficient yeast background strain, growth absorbance A615, 16 h. inhibition, % at 10 µM. hit rate 5% among 98,000. AID 738, 2007
Cav3 T inh = Cav3.2 calcium influx blockers – cell-based, Fluo-4 calcium fluorescence, FDSS, MLSMR library, primary screen. Voltage-dependent T-type calcium channel subunit alpha-1H (Homo sapiens), O95180. Cav3.2-expressing cells; hits give low values. B-score at 10 µM. hit rate 4% among 100,000. AID 449739, 2010;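 active = single-dose well whose peak fluorescence ratio is a statistical outlier from its plate by either plate-standardised score or position-corrected B-score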
PostGolgi yeast = phenotypic screen on post-Golgi transport, primary screen; post-Golgi transport phenotypic cell assay; inhibition, % at 10 µM; hit rate 0.9% among 98,000; AID 739, 2007;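 note: yeast cells grown in 1536-well plates; yeast grown about 18 h at 30C before absorbance read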
sEH act = soluble epoxide hydrolase activators, primary screen, biochemical, human sEH; activation, % at 2 µM; Bifunctional epoxide hydrolase 2 (Homo sapiens), P34913; hit rate 0.04% among 91,000; AID 717, 2007; purified human sEH enzymatic activity, activator screen; in the data active = activation above about 37%
Starred values were filed as active, the others as inactive; nt = no result given. Cut-off read from the data, not from the text of the source, unless noted: active = inhibition above about 30%; inactive = the rest.

SMILES	sEH inhibitor	PostGolgi ctrl	Cav3 T inh	PostGolgi yeast	sEH act
COc1ccc(-n2c(=O)[nH]c3ccccc3c2=O)cc1	7	1	-0.073	-2	-6
COC(=O)c1cc(C(O)(C(=O)OC)C(F)(F)F)c(/N=C/N(C)C)s1 (configuration not stated)	-14	2	0.67	-3	14
CCOC(=O)C1(c2ccccc2)CCN(CCC(C#N)(c2ccccc2)c2ccccc2)CC1	nt	nt	-7.5*	nt	nt
O=C1c2ccccc2C(=O)N1Cc1nc2ccccc2c(=O)n1-c1ccc(Br)cn1	12	26	-1.3	-9	-12
O=C1C(=O)c2ccccc2-c2ccccc21	-8	38*	-0.1	7	11
O=P(Nc1ccccc1)(Nc1ccccc1)Oc1cccc(Cl)c1	2	16	-7.1*	-8	-1
COc1ccc(-n2c(O)c(C(C)=NCCN3CCNCC3)c(=O)[nH]c2=O)cc1	17	1	0.2	10	-15
COc1ccc(P2(=O)Nc3ccccc3N2)cc1	nt	11	-2.1*	-11	nt

Screening results as filed in PubChem BioAssay.
